Source: PubChem BioAssay AID651558 (National Center for Advancing Translational Sciences (NCATS), 2012)
Screen size: about 1,200 compounds; about 480 (40%) were called active. Inconclusive results (about 29%) are left out. The call rests on the fitted dose curve; in most records, active means well fitted inhibition curve with a large enough effect; inconclusive means small, poorly fitted or top-dose-only effect; inactive means no such curve, though single readings can be large or run the other way. This is one part of the list. Entries that show only a call come without a potency.

Test: qHTS Assay to Find Inhibitors of Chronic Active B-Cell Receptor Signaling: Hit Validation in Primary Screen; further: nearly all actives have a fitted effect of over 75% in size
Conditions: ABC-DLBCL IkB-luc/CBR ratio luminescence, 4 h; series mostly up to 46.1 µM
How it was run: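 TMD8 ABC-DLBCL cells carrying doxycycline-inducible IkBa-green luciferase fusion and free red luciferase, 0.5% FBS, dosed 46 uM–3 nM with doxycycline for 4 h at 37C. Green/red luminescence ratio normalized to basal and 10 uM MG-132.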
Potency means the concentration at half of the fitted maximal effect.

Compound | Potency
COc1cc2c(c(OC)c1OC)C(c1ccc(C)cc1)CC(=O)O2 (stereo unspecified) | inactive
COc1ccc(OC)c(C2CC(=O)c3c([nH]c(C(=O)OC(C)C)c3C)C2)c1 (stereo unspecified) | 1.64 µM (active)
OC[C@H]1O[C@@H](n2cnc3c(NC4CCCC4)nc(Cl)nc32)[C@H](O)[C@@H]1O | 1.3 µM (active)
CC1CC(C)CN(S(=O)(=O)c2ccc(NC(=O)c3ccc(=O)[nH]c3)cc2)C1 (stereo unspecified) | 9.2 µM (active)
NC(=O)NC[C@@H]1CC[C@@H](Cc2ccc(-c3ccccc3)cc2)O1 | inactive
CCOc1ccc(Nc2cc(C)nc(-n3nc(C)cc3C)n2)cc1 | 3.26 µM (active)
NC(=S)N/N=C/c1ncc(C(F)(F)F)cc1Cl | inactive
CCCC(=O)Nc1ncnc2c1ncn2[C@@H]1O[C@@H]2COP(=O)(O)O[C@H]2[C@H]1OC(=O)CCC | inactive
COc1cc(C(=O)N/N=C(\Cc2ncc[nH]2)c2ccccc2)cc(OC)c1OC | inactive
FC(F)(F)c1nnc2ccc(Cl)nn12 | inactive
CCC1=Nc2cc(C(=O)NCc3ccco3)ccc2Sc2ccccc21 | 20.6 µM (active)
Cc1ccc(C(=O)Nc2ncc(Cc3ccc(SC(F)F)cc3)s2)cc1 | 1.3 µM (active)
CCOC(=O)Cc1csc(NC(=S)NC(=O)c2ccccc2)n1 | inactive
Cc1ccc(C(=O)c2cc([N+](=O)[O-])ccc2N2CCCCC2)c(C)c1 | 1.03 µM (active)
COc1cc(-c2c(-c3cc(OC)c(OC)c(OC)c3)noc2C)ccc1F | 1.3 µM (active)
O=C(/C=C/c1cccc(Cl)c1)c1nc2ccccc2[nH]1 | 20.6 µM (active)
CC(NC(=O)c1ccc(S(=O)(=O)NCc2ccco2)cc1)c1ccc(F)cc1 (stereo unspecified) | inactive
O=C(N/N=C/C(Br)=C\c1ccccc1)c1ccc2nc[nH]c2c1 | inactive
CCOc1ccccc1C(=O)N1CCN(c2cccc(Cl)c2)CC1 | 0.517 µM (active)
CC(=O)c1ccc(Oc2cc(C)nc(-n3nc(C)cc3C)n2)cc1 | 7.31 µM (active)
COc1ccc(C=C2c3ccccc3C(=O)c3ccccc32)c(OC)c1 | 4.61 µM (active)
Cc1[nH]n(C(N)=S)c(=O)c1N=Nc1ccc([N+](=O)[O-])cc1Cl | inactive
COc1cc2c(cc1OC)-c1cc(Nc3ccccc3C)nc(=O)n1CC2 | inactive
Oc1ccc(NCc2cccc(OCc3ccccc3)c2)cc1 | inactive

Compound | Potency
COc1ccc(NC(=S)N/N=C/c2ccc(F)cc2)cc1OC | inactive
Nc1ncnc2c1ncn2[C@@H]1O[C@H](COP(=O)(O)O)[C@@H](O)[C@H]1O | inactive
COc1cccc(-c2nnc(SCC(=O)Nc3cc(C)on3)o2)c1 | inactive
COc1ccc(Nc2cc3n(c(=O)n2)CCc2cc(OC)c(OC)cc2-3)c(C)c1 | 5.17 µM (active)
COc1ccc(OC)c(Nc2c3c(nc4ccccc24)CCC3)c1 | 14.6 µM (active)
COc1ccc(/C=N\NC(=O)c2c(C)nc3ccc(Br)cn23)cc1 | inactive
O=C(CSc1cccc[n+]1[O-])c1ccc(-c2ccccc2)cc1 | inactive
Nc1ncnc2c1ncn2[C@@H]1O[C@H](CNC(=O)[C@@H]2CCCN2S(=O)(=O)c2ccc(F)cc2)[C@@H](O)[C@H]1O | inactive
COC(=O)c1ccc(CNC(=O)Cn2cnc3c(NCc4ccccc4)ncnc32)cc1 | inactive
CC1CCN(C(=O)CCCOc2cc(=O)n(C)c3ccccc23)CC1 | 23.1 µM (active)
S=c1[nH]cnc2sc(-c3ccccc3)cc12 | inactive
O=C(NC(=S)Nc1cccc(F)c1)c1cccc([N+](=O)[O-])c1 | inactive
COc1cc(C(=O)N/N=C/C2CC=CCC2)cc(OC)c1OC (stereo unspecified) | inactive
O=C(NC(=S)NC1CCSC1=O)c1ccccc1 (stereo unspecified) | inactive
Oc1c(CN2CCN(c3ccccc3)CC2)cc(Br)c2cccnc12 | inactive
COc1cccc(N2CCN(C(=O)c3ccc(CS(=O)c4ccccc4Cl)o3)CC2)c1 (stereo unspecified) | 1.84 µM (active)
CCOc1ccc(S(=O)(=O)Nc2ccc3oc(C)c(C(=O)OCCOC)c3c2)cc1 | 8.2 µM (active)
O=C(CCCN1C(=O)/C(=C/c2ccccc2OC(F)F)SC1=S)Nc1cccnc1 | 7.31 µM (active)
N#C/C(=C\c1cn(Cc2ccc(F)cc2)c2ccccc12)C(=O)NCc1ccco1 | inactive
CC(C)(C)NC(=S)N/N=C/c1cccnc1 | inactive
CC[C@]12c3[nH]c4cc(CCC(=O)N(C)C)ccc4c3CCN1C(=O)[C@@H](CC(=O)NCCc1ccccn1)C[C@@H]2C(=O)N1CCN(C(=O)C2CC2)CC1 | inactive
COc1ccc(N(C(=O)c2ccccc2C)S(=O)(=O)c2cccs2)cc1 | 5.17 µM (active)
COCCn1c(-c2cccc([N+](=O)[O-])c2)nc2c1c(=O)[nH]c(=O)n2Cc1ccccc1 | inactive
Oc1ccccc1N=Nc1ccccc1O | inactive

Compound | Potency
CCCOc1ccccc1C1CC(=O)Nc2cc3c(cc21)OCO3 (stereo unspecified) | 6.51 µM (active)
O=S(=O)(Nc1cccc2ncccc12)c1cccs1 | 5.8 µM (active)
CCOc1cc(Br)c(C=O)cc1OCC | 6.51 µM (active)
CC1=Nc2cc(C(=O)NC3CCCCC3)ccc2Sc2ccc(Cl)cc21 | 2.31 µM (active)
CCCOc1ccccc1C1CC(=O)Nc2cc3c(cc21)OCCO3 (stereo unspecified) | 7.31 µM (active)
CCN(c1cccc(C)c1)S(=O)(=O)c1ccc(-c2cc(C)no2)s1 | 16.4 µM (active)
COc1ccccc1CNC(=O)CSc1ccc(C)cc1 | inactive
S=C(Nc1ccccc1)c1nc2ccccc2s1 | inactive
COc1cc2cnc(-c3ccccc3)cc2cc1OC | 20.6 µM (active)
Cc1ccccc1NC(=S)c1ccc2ccccc2n1 | inactive
CCOc1ccc(NCc2ccccc2OCc2cccc(F)c2)cc1 | inactive
COc1cc2c(cc1OC)-c1cc(NC3CCCCCC3)nc(=O)n1CC2 | 9.2 µM (active)
COc1ccc2c(c1)C(C)=CC(C)(C)N2S(=O)(=O)c1ccc(NC(C)=O)cc1 | 3.26 µM (active)
COC(=O)c1ccc(C)c(NS(=O)(=O)c2ccc3c(c2)OCCO3)c1 | 9.2 µM (active)
CCCNS(=O)(=O)c1cccc(C(=O)OCc2cc(=O)oc3cc(OC)ccc23)c1 | 9.2 µM (active)
COc1cc2c(c(OC)c1OC)-c1ccc(N(C)CC(OC)OC)c(=O)cc1[C@@H](NC(C)=O)CC2 | 5.8 µM (active)
NC(=S)N/N=C/c1ccccc1OC(=O)/C=C/c1ccccc1 | inactive
Cc1[nH]n(C(N)=S)c(=O)c1N=Nc1ccc2ccccc2c1 | inactive
COc1ccccc1-c1nnc2sc(-c3ccc(N(C)C)cc3)nn12 | 1.16 µM (active)
OC(C#Cc1ccccn1)c1cccs1 (stereo unspecified) | inactive
COc1cc(OC)cc(C(=O)Oc2c(CN3CCOCC3)cc(Cl)c3cccnc23)c1 | inactive
Cc1cc(C)cc(NS(=O)(=O)c2ccc(-c3cnc(C4CC4)o3)cc2)c1 | 2.06 µM (active)
CCCC(=O)OCCNc1cc(Sc2nccn2C)c2nonc2c1[N+](=O)[O-] | 3.66 µM (active)
COCCOC(=O)c1[nH]c2c(c1C)C(=O)CC(c1ccccc1)C2 (stereo unspecified) | inactive

Compound | Potency
COc1ccc(-c2cc(C(=O)NN)[nH]n2)cc1OC | inactive
CCOc1cc(C(=O)N/N=C/C(Br)=C/c2ccccc2)cc(OCC)c1OCC | 2.59 µM (active)
CC(=O)c1ccc2c(c1)CC(C)C(=O)N2C (stereo unspecified) | inactive
COc1cc(Br)cc(/C=C/c2ccc3cccc(O)c3n2)c1O | 20.6 µM (active)
CN(C)c1ccc2c(c1)OC(N)=C(C#N)C2c1cccc(F)c1 (stereo unspecified) | 0.82 µM (active)
O=C(Oc1ccc(Cl)c2cccnc12)C12CC3CC(CC(C3)C1)C2 | inactive
O=c1cc(-c2ccccc2)[nH]c2ccccc12 | 11.6 µM (active)
Fc1cccc2sc(Nc3nnc(-c4ccccc4)o3)nc12 | 0.13 µM (active)
O=C(CCl)Nc1cccc(S(=O)(=O)NC2=NCCCCC2)c1 | 8.2 µM (active)
Cc1cc(C(=O)OCC(=O)Nc2c(Cl)cccc2Cl)c(C)o1 | inactive
CC1CCc2c(sc(NC(=O)CSc3nc(N)cc(=O)[nH]3)c2C(N)=O)C1 (stereo unspecified) | 10.3 µM (active)
C/C(CCC(C)C)=N\NC(=O)COc1ccccc1-c1ccccc1 | inactive
COc1ccc(/C=N/NC(=O)c2[nH]c3ccc(C)cc3c2-c2ccccc2)c(C(=O)O)c1OC | inactive
Cc1ccc(NS(=O)(=O)c2cc(-c3n[nH]c(=O)c4ccccc34)ccc2C)cc1 | 18.4 µM (active)
CCOC(=O)c1[nH]c(C)c(C(=O)OCC)c1C | 18.4 µM (active)
C=CCNC(=S)N/N=C/c1ccc(C(C)(C)C)cc1 | inactive
COc1ccc(S(=O)(=O)Nc2cc3c(C(C)=O)c(C)oc3c3ccccc23)cc1 | 2.06 µM (active)
CCOc1ccccc1NS(=O)(=O)c1ccc(-c2cnc(C3CC3)o2)cc1 | 0.82 µM (active)
COc1ccc(C2CC(=O)Nc3cc(OC)c(OC)cc32)cc1Br (stereo unspecified) | 20.6 µM (active)
CC1=Nc2cc(C(=O)NCc3ccco3)ccc2Sc2ccc(C)cc21 | 1.84 µM (active)
CCOc1ccccc1N=NC1C(=O)N(C(N)=S)N=C1C (stereo unspecified) | inactive
COc1ccc(-c2ccc(CCC(=O)O)n2-c2ccccc2OC)cc1 | inactive
Cc1ccc(Sc2c(CO)c(-c3ccccc3)nn2C)cc1 | 5.17 µM (active)
NS(=O)(=O)c1cc(C(=O)OCC(=O)N2CCc3ccccc3C2)ccc1Cl | inactive
